Reference: PubChem BioAssay (NCATS)
Results filed as inconclusive are left out. Entries that show only a call come without a potency. The source made the active and inactive calls. The call rests on the fitted dose curve; in most records, active means well fitted inhibition curve with a large enough effect; inconclusive means small, poorly fitted or top-dose-only effect; inactive means flat fitted curve, though single readings scatter.

Each molecule was assayed against Phospholipid hydroperoxide glutathione peroxidase GPX4 (Homo sapiens) (UniProt P36969) (assay: Primary qHTS Assay for Inhibitors of Recombinant Selenoprotein Glutathione Peroxidase 4 (GPX4) (AID 1845192; further: nearly all actives have a fitted effect of over 65% in size)). Conditions: recombinant GPX4, GR-coupled NADPH fluorescence, 15 min; series mostly up to 50 µM.
Text: Assay Provider: Elias S.J. Arner MD PhD.
Department of Medical Biochemistry and Biophysics
Karolinska Institutet, Solna, Stockholm, Sweden
Selenoprotein glutathione peroxidases (GPX), like the ubiquitously expressed GPX1 and the ferroptosis modulator GPX4, enact their antioxidant activities by reducing hydroperoxides using glutathione. […] GPX1 and GPX4 inhibitors have thus shown promise as anti-cancer agents. Existing inhibitors are often promiscuous, or modulate GPX activity only indirectly, so novel direct inhibitors identified through screening against GPX1 and GPX4 could be valuable. Here, we developed optimized glutathione reductase (GR)-coupled GPX assays for the biochemical high-throughput screen (HTS) of almost 12,000 compounds with known mechanisms of action. Initial hits were triaged using a GR counter-screen, assessed for isoform specificity using a separate GPX2 assay, and were assessed for general selenocysteine-targeting activity using a thioredoxin reductase (TXNRD1) assay. With this suite of assays, we identified novel GPX1/GPX2- and GPX4-specific inhibitors and can here present a validated pipeline for future discovery research for selenoprotein-targeting agents.
SEQUENCE No. (e.g., 1, 2, 3, etc.); […] (e.g., Cells, Incubation, Reagent, etc.); VALUE; DESCRIPTION.
1; Reagent 1; 3 uL; 333.33 nM GPx4 enzyme or no enzyme control in 1536-well, black, solid Greiner assay plate.
2; Compound; 25 nL; Kalypsis pin tool (Wako USA) equipped with a 1536-well pin head.
3; Incubation; 30 min; room temperature.
4; Reagent 2; 1 uL; 500 nM GR, 5 mM GSH, 2.5 mM NADPH solution
5; Reagent 3; 1 uL; 2.5 mM CHP in 50% EtOH.
6; Detection; Fluorescence; ViewLux microplate reader, excitation 340 nm and emission 450 nm.
7; Incubation; 15 min; room temperature.
8; Detection; Fluorescence; ViewLux microplate reader, excitation 340 nm and emission 450 nm.
NOTES (numbers refer to Sequence numbers above)
1. 3 µL of 333.33 nM GPX4 and 0.016% BSA in assay buffer (50 mM Tris-HCl, 2 mM EDTA (pH 7.5), 150 mM NaCl) was added to columns 3-48 of 1536-well plates using a BioRAPTR Flying Reagent Dispenser (Let's Go Robotics (LGR), Carlsbad, CA). A no-enzyme control (0.01% BSA in TES assay buffer) was added to columns 1-2.
2. 25 nL, library and DMSO controls were added to each well with a pin tool (Kalypsys).
3. The assay plates were incubated for 30 minutes at room temperature.
4. 1 µL of master mix (500 nM glutathione reductase (GR), 5 mM reduced glutathione (GSH), 2.5 mM NADPH in assay buffer) was added.
5. 1 µL of cumene hydroperoxide (CHP) ([2.5 mM] in 50% EtOH) was then added within 5 minutes to initiate the reaction. Final concentrations were: 200 nM GPX4, 1 mM GSH, 0.5 mM CHP, 0.5 mM NADPH, 100 nM GR, 0.01% BSA.
6. Initial fluorescence readout (t=0) at 340/450 nm was measured using a ViewLux multimodal detector (PerkinElmer, Waltham, MA).
8. Endpoint fluorescence readout (t=15) at 340/450 nm was measured 15 min after room temperature incubation.

Phospholipid hydroperoxide glutathione peroxidase GPX4 (Homo sapiens), sequence (P36969 whole entry, looked up): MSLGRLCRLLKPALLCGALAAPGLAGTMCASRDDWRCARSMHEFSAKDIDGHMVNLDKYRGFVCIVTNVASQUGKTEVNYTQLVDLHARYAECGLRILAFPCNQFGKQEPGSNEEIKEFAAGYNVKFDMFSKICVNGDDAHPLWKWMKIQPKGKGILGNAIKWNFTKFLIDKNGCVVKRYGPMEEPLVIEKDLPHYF

| Structure (SMILES) | Potency |
| --- | --- |
| COC(=O)C(N)Cc1ccc(Cl)cc1 (stereo not given) | inactive |
| COc1cc(/C=C(\C#N)C(=O)c2ccc(O)c(O)c2)cc(I)c1O | inactive |
| c1ccc(C(NCCNC(c2ccccc2)c2ccccc2)c2ccccc2)cc1 | inactive |
| COc1cc2c(CCNC(C)=O)c[nH]c2cc1O | inactive |
| CCCN(CCc1ccccc1)C1CCc2c(O)cccc2C1 (stereo not given) | inactive |
| COc1ccccc1N1CCN(CCCCN2C(=O)c3ccccc3C2=O)CC1 | inactive |
| CC(=O)O[C@H]1Cc2ccccc2N(C(N)=O)c2ccccc21 | inactive |
| O=c1[nH]c(=S)[nH]c(-c2ccccc2)c1Cc1c(O)ccc2ccccc12 | inactive |
| NC(N)=N[C@@H](CCC(=O)O)C(=O)O | inactive |
| CSc1nc(N)c2ncn([C@@H]3O[C@H](COP(=O)(O)OP(=O)(O)O)C(O)[C@H]3O)c2n1 (stereo not given in full) | inactive |
| O=C(O)CCC(=O)N1CCCC1C(=O)O (stereo not given) | inactive |
| Cn1cc(C(F)(F)F)nc1-c1ccc(OCC(O)CNCCOc2ccc(O)c(C(N)=O)c2)cc1 (stereo not given) | inactive |
| Oc1ccc(Cn2cc[nH]c2=S)cc1 | inactive |
| CN1CCN(c2nc3cc(C(F)(F)F)ccc3n3cccc23)CC1 | inactive |
| C[C@H](O)C(=O)C1=Nc2c(nc(N)[nH]c2=O)NC1 | inactive |
| Nc1ccc(N2C(=O)c3ccccc3C2=O)c(Cl)c1 | inactive |
| N#C/C(=C\c1ccc(O)c(O)c1)C(=O)NCCc1ccccc1 | inactive |
| Clc1nccc2c1ccc1ccccc12 | inactive |
| C=CCN1CCc2c(cc(O)c(O)c2Cl)C(c2ccccc2)C1 (stereo not given) | inactive |
| COc1cc(C(O)CO)ccc1O (stereo not given) | inactive |

| Structure (SMILES) | Potency |
| --- | --- |
| NC1(C(=O)O)CCc2cc(C(=O)O)ccc21 (stereo not given) | inactive |
| CCCOC(=O)c1c(-c2ccccc2)nc(CC)c(C(=O)SCC)c1CCC | inactive |
| CC(=O)N[C@@H](Cc1c[nH]c2ccccc12)C(=O)OCc1cc(C(F)(F)F)cc(C(F)(F)F)c1 | inactive |
| CC[C@H](NC(=O)c1c(C)c(-c2ccccc2)nc2ccccc12)c1ccccc1 | inactive |
| CN(C)CCC(c1ccc(Br)cc1)c1ccccn1 (stereo not given) | inactive |
| CN(C)CCCc1cc(C(=O)Nc2ccc(-c3ccncc3)cc2)ccc1O | inactive |
| OC1(c2ccc(Cl)cc2)CCN(Cc2c[nH]c3ccccc23)CC1 | inactive |
| CCOC(=O)C12CC1/C(=N/O)c1ccccc1O2 (stereo not given) | inactive |
| Cc1nc2n(c(=O)c1CCN1CCC(c3noc4cc(F)ccc34)CC1)CCCC2O (stereo not given) | inactive |
| O=C1Nc2ccc(I)cc2/C1=C/c1cc(Br)c(O)c(Br)c1 | inactive |
| N[C@H](C(=O)O)[C@H]1C[C@@H]1C(=O)O | inactive |
| CN1CCc2cc(Cl)c(O)cc2[C@@H](c2ccccc2)C1 | inactive |
| CC[n+]1c(/C=C/C=C2/N(C)c3ccccc3C2(C)C)sc2ccccc21 | inactive |
| N#CC(=C(\N)Sc1ccccc1N)/C(C#N)=C(/N)Sc1ccccc1N | inactive |
| CCCCCCCCCCCCCCSCC(=O)O | inactive |
| Nc1ccc(-c2ccc3ccccc3n2)cc1 | inactive |
| Cc1ccc([N+](=O)[O-])cc1S(=O)(=O)N(C)C | inactive |
| CN1CC(O)C(O)C(O)C1CO (stereo not given) | inactive |
| CNc1ncnc2c1ncn2[C@H]1C[C@H](OP(=O)(O)O)[C@@H](COP(=O)(O)O)O1 | inactive |
| Cn1cc(C(=O)OCC2CCN(CCNS(C)(=O)=O)CC2)c2ccccc21 | inactive |
